This is an account of results in publication PMC5540273 (PLoS ONE, 2017).

Molecules are shown by their SMILES. Bounds are passed on as bounds.
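Note: kd values determined as follow-up on hits from a single-replicate KINOMEscan panel screen.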

For one test, the system named is AAK1.
The molecule `CN1C(=O)C(Nc2ccc(Cl)c(C(=O)O)c2)=C(c2ccc(Cl)cc2)C1=O` [SB-404290] showed a Kd above 10 µM. In turn, `O=C(Nc1n[nH]c2cc(-c3cccc(F)c3F)ccc12)C1CC1` [SB-733894] displayed a Kd of 2.1 µM. Same read-out and setting: in the case of `COc1ccc(Nc2nccc(NCCNC(=O)Nc3ccccc3F)n2)cc1` [GSK1379901] it was above 10 µM.

As for `Cc1cccc(-c2nc(C)cc(Nc3ccncc3)n2)n1` [GSK257997], the Kd was above 10 µM. For `Cc1cc(-c2ccc3c(c2)CC[C@@H](N[C@@H](C)c2ccccc2)C3)cnc1N.Cl` [GW412617], binding was put at a Kd of 3.6 µM.

In the next test the test system is ABL1-nonphosphorylated.
`Cc1ccccc1-n1cnc2c(N)ncnc21` [SKF-97510]: the Kd is above 10 µM. The same measure, in the same setting: in the case of `CC(=O)Nc1nc2cnc(Nc3cc(NC(=O)c4cccc(CCC#N)c4)ccc3C)nc2s1` it was above 10 µM; in that of `O=C(Nc1ccccc1)Nc1cccc(Oc2ccc3nccn3n2)c1`, 0.14 µM; in that of `Cc1cccc(-c2nc(-c3ccc(S(C)(=O)=O)cc3)sc2-c2ccnc(NCCc3ccccc3)c2)c1`, 0.33 µM. The same measure, in the same setting: next, `COc1ccc(Nc2nccc(-c3cccc(NC(=O)c4cc5cc(F)ccc5[nH]4)c3)n2)cc1` [GSK1229782]: 0.1 µM.

The next test has as its system ACVR1B.
`Cl.c1ccc(-c2n[nH]cc2-c2ccnc(-c3ccc(CN4CCOCC4)cc3)c2)nc1` [GW776245] gave a dissociation constant Kd of 0.18 µM. With `Cc1cccc(-c2cc(Nc3ccncc3)c3ccccc3n2)n1` [GSK223675], the dissociation constant (Kd) was determined as 0.031 µM. Compared with the last molecule, the Kd is about 5.8-fold lower. Same read-out and setting: in the case of `Cc1cccc(-c2nc(Nc3ccc4[nH]ncc4c3)c3ccccc3n2)n1` [GW857175] it was 0.054 µM; in that of `Cc1csc(-c2nc(Nc3ccncc3)c3ccccc3n2)n1` [GW869640], 0.039 µM.

`COc1ccc2nc(-c3cccc(C)n3)nc(Nc3ccncc3)c2c1` [GSK204919]: the Kd amounted to 0.15 µM. In turn, `Cc1cccc(-c2nc(Nc3ccncc3)c3ccccc3n2)n1` [GW855857] returned a Kd of 0.0033 µM. Compared with the last molecule, the Kd is about 45-fold lower. The same measure, in the same setting: in the case of `Cc1ccc(NC(=O)Nc2cccc(C(F)(F)F)c2)cc1` [GSK955403] it was above 10 µM; in that of `Cc1cccc(-c2nc(Nc3cccc(C(N)=O)c3)c3ccccc3n2)n1` [GW876019], 1.6 µM.

Another test deals with ACVR2B.
Take `Fc1cccc(COc2nnc(-c3ccc4c(c3)CCO4)o2)c1`: the Kd was above 10 µM. Still for that read-out and setting: next, `Fc1cc(Cl)ccc1Nc1ccnc2cc(I)ccc12` [GW551191]: 0.11 µM; `Cc1c(O)cccc1Nc1ccnc2ccc(C(F)(F)F)cc12.Cl` [GW466413]: 0.24 µM.

One may read the Kd as the concentration at which binding is half-saturated. A low value points to tighter binding.
